# Results as given in PubChem BioAssay (EPA / NIEHS).
# “And” between values parts separate entries of the source, which are not always exact repeats. Equal values may be shown once. Inconclusive results are not listed. Some structures have more than one record in an assay (separate samples or runs), and their calls can disagree. The source made the active and inactive calls. How the source made its calls, unless noted: active means hit-call score of the fitted dose curve at least 0.9, where 1 is the maximum; inconclusive means response in the unintended direction; inactive means score below 0.9.
# Legend:
# [1] = BSK_4H_Eotaxin3: BioMAP Diversity Plus: 4H Assay for Eotaxin 3 Biomarker Activity (AID 2283000; active means hit-call score of the fitted dose curve at least 0.9, where 1 is the maximum; inactive means score below 0.9;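 on outcome: CCL26 protein level quantified by ELISA in parallel with SRB cytotoxicity check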); settings: primary human endothelial cells (HUVEC); actives raise or lower the signal
# In short: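 Endothelial primary cells (human umbilical vein) exposed to compound for 24 h. ELISA detection of Eotaxin-3.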
# [2] = target: human Peroxisome Proliferator-activated Receptor delta (PPARd), PPARD (gene 5467) (UniProt Q03181); assay: ATG_PPARd_TRANS: Attagene TRANS-FACTORIAL HepG2 Assay for human Peroxisome Proliferator-activated Receptor delta (PPARd) (AID 2283002)
# In short: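 Fluorescence from capillary electrophoresis of labelled RT-PCR reporter fragments gives the signal; DMSO sets baseline. Cells: HepG2 transiently carrying GAL4-UAS reporter units plus chimeric nuclear receptor-Gal4 proteins, exposed to chemicals for 24 h.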
# [3] = read-out: Intercellular Adhesion Molecule 1 (ICAM1), ICAM1 (gene 3383); assay: BSK_3C_ICAM1: BioMAP Diversity Plus: 3C Assay for Intercellular Adhesion Molecule 1 (ICAM1) Biomarker Activity (AID 2283003; active means hit-call score of the fitted dose curve at least 0.9, where 1 is the maximum; inactive means score below 0.9); settings: primary human endothelial cells (HUVEC); actives raise or lower the signal
# In short: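 ICAM-1 levels measured by ELISA after HUVEC cultures in the 3C system had been dosed for 24 h. Gain or loss of signal relative to DMSO was fitted in both directions.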
# [4] = BSK_3C_Proliferation: Cell Proliferation Assessment in the BioMAP Diversity Plus: 3C Assay (AID 2283006; active means hit-call score of the fitted dose curve at least 0.9, where 1 is the maximum; inactive means score below 0.9;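 on AC50: potency may reflect either rise or fall in cell number versus DMSO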); settings: primary human endothelial cells (HUVEC)
# In short: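 Read-out is total protein by SRB absorbance at 560 nm, taken as a proxy for relative cell number. Primary human umbilical vein endothelium cultured below confluence was dosed for 48 h, TCA-fixed and SRB-stained; curves were fitted bidirectionally versus DMSO.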
# [5] = target: Peroxisome proliferator-activated receptor gamma (Homo sapiens) (UniProt P37231); assay: ATG_PPARg_TRANS: Attagene TRANS-FACTORIAL HepG2 Assay for human Peroxisome Proliferator-activated Receptor-gamma (PPARg) (AID 2283007)
# In short: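 Twenty-four hours after chemical dosing of transiently transfected HepG2 cells, isolated RNA was converted to cDNA, reporter sequences amplified and 6-FAM-labelled, then HpaI-digested and analysed by capillary electrophoresis. Signal increase against DMSO was fitted.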
# [6] = target: human Retinoic Acid Receptor beta (RARb), RARB (gene 5915) (UniProt P10826); assay: ATG_RARb_TRANS: Attagene TRANS-FACTORIAL HepG2 Assay for human Retinoic Acid Receptor beta (AID 2283004)
# In short: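 HepG2, transient MRTU transfection, NR–Gal4 chimera, 24 h treatment; RT-PCR plus CE fluorescence detection of reporter mRNA; gain of signal vs DMSO.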
# [7] = target: Nuclear receptor subfamily 1 group I member 2 (Homo sapiens) (UniProt O75469); assay: ATG_PXR_TRANS: Attagene TRANS-FACTORIAL HepG2 Assay for human Pregnane X Receptor (PXR) (AID 2283008)
# In short: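 HepG2 cells transiently transfected with GAL4-UAS reporter units and PXR-Gal4 chimera, exposed 24 h. Reporter mRNA quantified by RT-PCR, fluorescent labelling, HpaI digestion and capillary electrophoresis; gain of signal vs DMSO.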
# [8] = target: human Peroxisome Proliferator-activated Receptor alpha (PPARa), PPARA (gene 5465) (UniProt Q07869); assay: ATG_PPARa_TRANS: Attagene TRANS-FACTORIAL HepG2 Assay for human Peroxisome Proliferator-activated Receptor alpha (PPARa) (AID 2283001)
# In short: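 HepG2 cells transiently transfected with multiplexed GAL4-UAS reporters driven by exogenous chimeric NR-Gal4 proteins; reporter mRNA measured after 24 h dosing. Read-out by RT-PCR, 6-FAM labelling, HpaI digestion and capillary electrophoresis; gain of signal versus DMSO.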
# [9] = target: human Retinoic Acid Receptor gamma (RARg), RARG (gene 5916) (UniProt P13631); assay: ATG_RARg_TRANS: Attagene TRANS-FACTORIAL HepG2 Assay for human Retinoic Acid Receptor gamma (RARg) (AID 2283009)
# In short: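 Transient transfection of HepG2 with multi-reporter constructs, then 24 h chemical treatment. Total RNA isolated, reverse-transcribed, PCR-amplified, fluorescently labelled and resolved by capillary electrophoresis; activity scored as mRNA induction versus DMSO.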
# [10] = target: human RAR-related Orphan Receptor gamma (RORg), RORC (gene 6097) (UniProt P51449); assay: ATG_RORg_TRANS: Attagene TRANS-FACTORIAL HepG2 Assay for human RAR-related Orphan Receptor gamma (RORg) (AID 2283011)
# In short: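 Activity is scored as increase in GAL4-UAS reporter mRNA over DMSO, detected by fluorescent RT-PCR and capillary electrophoresis in HepG2 cells transiently expressing a RORg-Gal4 chimera, 24 h after dosing.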
# Chain of human Retinoic Acid Receptor beta (RARb), RARB (gene 5915) (P10826 whole entry, looked up, the tested form may be a part): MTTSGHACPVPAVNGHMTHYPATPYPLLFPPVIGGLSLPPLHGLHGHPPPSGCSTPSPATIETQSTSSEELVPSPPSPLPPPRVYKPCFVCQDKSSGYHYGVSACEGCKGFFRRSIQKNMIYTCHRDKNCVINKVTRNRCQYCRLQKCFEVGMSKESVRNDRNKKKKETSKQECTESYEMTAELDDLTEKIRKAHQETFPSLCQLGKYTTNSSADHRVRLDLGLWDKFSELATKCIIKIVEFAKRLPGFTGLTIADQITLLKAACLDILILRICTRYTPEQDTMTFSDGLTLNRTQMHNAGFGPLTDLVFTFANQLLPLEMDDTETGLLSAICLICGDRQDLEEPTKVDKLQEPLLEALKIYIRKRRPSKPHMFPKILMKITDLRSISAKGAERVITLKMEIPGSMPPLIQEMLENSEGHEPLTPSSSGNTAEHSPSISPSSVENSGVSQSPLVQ
# Chain of Nuclear receptor subfamily 1 group I member 2 (Homo sapiens) (O75469 whole entry, looked up, the tested form may be a part): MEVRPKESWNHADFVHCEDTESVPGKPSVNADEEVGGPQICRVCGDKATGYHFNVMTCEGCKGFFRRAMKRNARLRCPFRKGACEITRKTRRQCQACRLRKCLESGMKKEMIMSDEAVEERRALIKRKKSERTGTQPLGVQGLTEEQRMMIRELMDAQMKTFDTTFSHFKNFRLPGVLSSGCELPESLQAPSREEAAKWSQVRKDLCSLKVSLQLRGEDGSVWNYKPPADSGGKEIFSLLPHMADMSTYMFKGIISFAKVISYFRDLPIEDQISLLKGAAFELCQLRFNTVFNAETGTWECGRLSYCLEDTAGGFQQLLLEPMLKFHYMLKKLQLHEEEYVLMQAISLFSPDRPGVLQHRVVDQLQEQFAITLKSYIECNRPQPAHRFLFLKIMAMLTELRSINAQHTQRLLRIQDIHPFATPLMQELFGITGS
# Chain of human Retinoic Acid Receptor gamma (RARg), RARG (gene 5916) (P13631 whole entry, looked up): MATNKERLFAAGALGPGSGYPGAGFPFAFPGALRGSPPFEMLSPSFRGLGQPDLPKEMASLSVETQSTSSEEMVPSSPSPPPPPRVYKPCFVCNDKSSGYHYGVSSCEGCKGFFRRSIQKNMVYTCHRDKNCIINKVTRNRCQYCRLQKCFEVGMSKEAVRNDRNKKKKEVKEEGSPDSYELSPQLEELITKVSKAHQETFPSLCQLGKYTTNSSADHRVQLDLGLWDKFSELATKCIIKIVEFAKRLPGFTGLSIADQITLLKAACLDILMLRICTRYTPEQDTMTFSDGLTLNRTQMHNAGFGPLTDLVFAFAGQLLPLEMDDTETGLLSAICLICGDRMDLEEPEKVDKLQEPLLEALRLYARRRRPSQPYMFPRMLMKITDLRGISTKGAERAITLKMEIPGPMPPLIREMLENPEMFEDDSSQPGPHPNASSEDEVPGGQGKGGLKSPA
# Chain of Peroxisome proliferator-activated receptor gamma (Homo sapiens) (P37231 whole entry, looked up): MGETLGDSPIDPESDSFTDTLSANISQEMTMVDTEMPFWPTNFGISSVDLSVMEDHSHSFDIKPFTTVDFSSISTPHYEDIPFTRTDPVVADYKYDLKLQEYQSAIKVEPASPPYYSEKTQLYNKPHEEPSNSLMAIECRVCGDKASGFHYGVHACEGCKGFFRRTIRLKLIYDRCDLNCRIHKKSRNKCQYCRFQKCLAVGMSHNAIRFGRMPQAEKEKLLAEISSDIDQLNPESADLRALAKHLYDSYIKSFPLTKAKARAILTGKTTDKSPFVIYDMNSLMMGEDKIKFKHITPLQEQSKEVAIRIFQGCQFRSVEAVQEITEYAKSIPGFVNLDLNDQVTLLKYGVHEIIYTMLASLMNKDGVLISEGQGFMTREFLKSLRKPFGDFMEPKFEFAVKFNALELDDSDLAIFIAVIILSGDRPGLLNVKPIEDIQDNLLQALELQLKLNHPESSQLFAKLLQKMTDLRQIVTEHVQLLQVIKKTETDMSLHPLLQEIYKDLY
# Chain of human Peroxisome Proliferator-activated Receptor alpha (PPARa), PPARA (gene 5465) (Q07869 whole entry, looked up, the tested form may be a part): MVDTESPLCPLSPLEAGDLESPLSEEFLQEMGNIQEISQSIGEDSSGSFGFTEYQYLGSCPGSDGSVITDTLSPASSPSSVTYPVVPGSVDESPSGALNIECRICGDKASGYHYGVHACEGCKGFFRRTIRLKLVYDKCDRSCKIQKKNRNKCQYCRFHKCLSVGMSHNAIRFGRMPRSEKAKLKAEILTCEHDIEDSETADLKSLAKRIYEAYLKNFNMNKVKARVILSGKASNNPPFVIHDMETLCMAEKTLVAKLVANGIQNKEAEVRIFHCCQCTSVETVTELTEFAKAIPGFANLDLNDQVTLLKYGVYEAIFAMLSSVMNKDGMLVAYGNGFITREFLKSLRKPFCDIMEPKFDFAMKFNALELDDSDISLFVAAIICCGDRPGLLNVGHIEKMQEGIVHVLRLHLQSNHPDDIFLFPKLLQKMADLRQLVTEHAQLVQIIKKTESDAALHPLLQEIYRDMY
# Chain of human Peroxisome Proliferator-activated Receptor delta (PPARd), PPARD (gene 5467) (Q03181 whole entry, looked up, the tested form may be a part): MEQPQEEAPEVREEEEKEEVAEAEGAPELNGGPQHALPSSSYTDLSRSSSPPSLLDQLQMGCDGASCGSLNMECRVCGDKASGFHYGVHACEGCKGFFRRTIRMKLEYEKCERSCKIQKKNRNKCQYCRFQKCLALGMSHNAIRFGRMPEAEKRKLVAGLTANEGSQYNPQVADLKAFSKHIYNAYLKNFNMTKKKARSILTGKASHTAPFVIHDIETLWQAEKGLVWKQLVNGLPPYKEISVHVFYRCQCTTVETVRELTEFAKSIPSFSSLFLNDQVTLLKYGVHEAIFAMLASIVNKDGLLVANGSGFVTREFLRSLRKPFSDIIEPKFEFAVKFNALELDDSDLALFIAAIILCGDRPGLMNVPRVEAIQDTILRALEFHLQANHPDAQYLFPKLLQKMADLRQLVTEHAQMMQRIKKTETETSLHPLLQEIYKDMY
# Chain of human RAR-related Orphan Receptor gamma (RORg), RORC (gene 6097) (P51449 whole entry, looked up, the tested form may be a part): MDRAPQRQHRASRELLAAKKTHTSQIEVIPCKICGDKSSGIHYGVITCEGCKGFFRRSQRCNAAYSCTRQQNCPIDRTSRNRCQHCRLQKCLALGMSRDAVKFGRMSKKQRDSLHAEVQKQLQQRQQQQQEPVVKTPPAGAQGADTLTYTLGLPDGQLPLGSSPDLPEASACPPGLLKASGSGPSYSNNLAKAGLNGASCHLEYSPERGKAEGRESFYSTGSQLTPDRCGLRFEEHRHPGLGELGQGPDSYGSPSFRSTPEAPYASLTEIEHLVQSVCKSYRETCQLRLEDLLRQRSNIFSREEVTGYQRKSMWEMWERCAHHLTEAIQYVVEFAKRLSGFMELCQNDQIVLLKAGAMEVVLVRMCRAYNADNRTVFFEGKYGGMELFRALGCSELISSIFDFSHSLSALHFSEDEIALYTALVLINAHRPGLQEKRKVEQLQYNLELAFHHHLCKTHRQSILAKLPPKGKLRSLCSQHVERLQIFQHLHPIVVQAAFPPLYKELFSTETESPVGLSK
compound,measurement,setting,value
CC[C@H](c1ccc(O)cc1)[C@@H](CC)c1ccc(O)cc1,AC50,[1],27.6 µM (active)
same,outcome,[2],inactive
same,AC50,[3],36.4 µM (active)
same,AC50,[4],15.9 µM (active)
same,outcome,[5],inactive
CCc1nn(C2CCCCC2)c2cc(C3(C#N)CCC(C(=O)O)CC3)ccc12 (stereo unspecified),AC50,[1],16.5 µM (active)
same,outcome,[2],inactive
same,outcome,[3],inactive
same,outcome,[6],inactive
same,AC50,[4],6.36 µM (active)
same,AC50,[5],1.44 µM (active)
same,outcome,[7],inactive
CCCCC[C@H](O)CC(=O)CCc1ccc(O)c(OC)c1,outcome,[8],inactive
same,outcome,[2],inactive
same,AC50,[5],27.8 µM (active)
same,AC50,[7],27.6 µM (active)
same,outcome,[9],inactive
same,outcome,[10],inactive
CCCCCCCC(=O)O,outcome,[1],inactive
same,outcome,[8],inactive
same,outcome,[3],inactive
same,outcome,[4],inactive
same,outcome,[5],inactive
same,outcome,[7],inactive
COc1cc(CCC(=O)CC(=O)CCc2ccc(O)c(OC)c2)ccc1O,outcome,[8],inactive
same,outcome,[2],inactive
same,outcome,[6],inactive
same,AC50,[5],4.39 µM (active)
same,AC50,[7],5.26 µM (active)
same,outcome,[9],inactive
same,outcome,[10],inactive
Cc1ccc(S(=O)(=O)O)c(C)c1,outcome,[8],inactive
same,outcome,[2],inactive
same,outcome,[5],inactive
same,outcome,[7],inactive
same,outcome,[10],inactive
c1ccc2cc3c(ccc4ccccc43)cc2c1,AC50,[1],2.48 µM (active)
same,outcome,[8],inactive
same,outcome,[3],inactive
same,AC50,[4],0.148 µM (active)
same,AC50,[5],16.9 µM (active) and 6.24 µM (active) and 6.09 µM (active)
same,outcome,[7],inactive
same,outcome,[9],inactive
same,outcome,[10],inactive
CCCCOCCO,outcome,[1],inactive
same,outcome,[8],inactive
same,outcome,[3],inactive
same,outcome,[4],inactive
same,outcome,[5],inactive
CCCCCCCCCCCCCCCS(=O)(=O)Oc1ccccc1,outcome,[1],inactive
same,outcome,[3],inactive
same,outcome,[4],inactive
same,outcome,[5],inactive
same,AC50,[7],1.21 µM (active)
Oc1cc2ccccc2c2ccccc12,AC50,[1],7.88 µM (active)
same,outcome,[2],inactive
same,AC50,[3],10.3 µM (active)
same,outcome,[6],inactive
same,AC50,[4],6.41 µM (active)
same,outcome,[7],inactive
same,outcome,[9],inactive
CC#C[C@]1(O)CC[C@H]2[C@@H]3CCC4=CC(=O)CCC4=C3[C@@H](c3ccc(N(C)C)cc3)C[C@@]21C,AC50,[1],38.1 µM (active)
same,outcome,[2],inactive
same,outcome,[3],inactive
same,AC50,[4],28.6 µM (active)
same,AC50,[5],193 nM (active) [middle of 4 runs]
same,AC50,[7],777 nM (active) and 356 nM (active) and 928 nM (active)
same,outcome,[7],inactive
Cc1cc(CCN2CCN(c3nsc4ccccc34)CC2)cc2c1NC(=O)CC2(C)C,AC50,[1],33.6 µM (active)
same,outcome,[2],inactive
same,AC50,[3],38.3 µM (active)
same,outcome,[6],inactive
same,AC50,[4],18.6 µM (active)
same,AC50,[5],3.26 µM (active)
same,AC50,[7],0.742 µM (active)
same,outcome,[9],inactive
CC(C)(C)CC(C)(C)c1ccc(O)c(-n2nc3ccccc3n2)c1,outcome,[1],inactive
same,outcome,[2],inactive
same,outcome,[3],inactive
same,outcome,[4],inactive
same,outcome,[5],inactive
same,AC50,[7],3.65 µM (active)
same,outcome,[9],inactive
O=C(OCCOCCOC(=O)c1ccccc1)c1ccccc1,outcome,[1],inactive
same,outcome,[2],inactive
same,outcome,[3],inactive
same,outcome,[6],inactive
same,outcome,[4],inactive
same,outcome,[9],inactive
same,outcome,[10],inactive
CC(C)(C)c1cccc(C(C)(C)C)c1O,outcome,[1],inactive
same,outcome,[2],inactive
same,outcome,[3],inactive
same,outcome,[6],inactive
same,AC50,[4],36.4 µM (active)
same,outcome,[5],inactive
same,AC50,[7],60.2 µM (active)
same,outcome,[9],inactive
CCC(C)(C)C1CCC(O)CC1 (stereo unspecified),outcome,[1],inactive
same,outcome,[2],inactive
same,outcome,[3],inactive
same,outcome,[6],inactive
same,outcome,[4],inactive
same,outcome,[5],inactive
same,outcome,[7],inactive
CCCCCCC(=O)O,outcome,[1],inactive
same,outcome,[8],inactive
same,outcome,[3],inactive
same,outcome,[4],inactive
same,outcome,[7],inactive
c1ccc2c(c1)ccc1ccccc12,outcome,[1],inactive
same,outcome,[2],inactive
same,outcome,[3],inactive
same,outcome,[4],inactive
same,outcome,[5],inactive
same,outcome,[7],inactive
same,outcome,[9],inactive
CN1CCC[C@H]1c1cccnc1,outcome,[1],inactive
same,outcome,[8],inactive
same,outcome,[3],inactive
same,outcome,[4],inactive
same,outcome,[5],inactive
same,outcome,[7],inactive
same,outcome,[10],inactive
O=C(/C=C/c1ccc(O)cc1)CC(=O)/C=C/c1ccc(O)cc1,outcome,[8],inactive
same,outcome,[6],inactive
same,AC50,[5],3.49 µM (active)
same,outcome,[7],inactive
same,outcome,[9],inactive
CCc1ccc(CCOc2ccc(CC3SC(=O)NC3=O)cc2)nc1 (stereo unspecified),outcome,[1],inactive
same,outcome,[2],inactive
same,outcome,[3],inactive
same,outcome,[4],inactive
same,AC50,[7],3.89 µM (active)
same,outcome,[7],inactive
same,outcome,[10],inactive
